A selection: hits, their analogues and other compounds. The true share with any hit is near 11%.
NPR1 antag: Natriuretic polypeptide receptor (hNpr1) antagonism - Primary qHTS; HEK293 hNpr1 GloSensor cGMP, ANP-stimulated luminescence; Atrial natriuretic peptide receptor 1 (Homo sapiens), P16066; hit rate 1.6% among 76,000; Potency, µM (titrated, usually from 46.3 µM), most hits filed as inhibitors; calls by dose curve; also: nearly all actives have a fitted effect of over 60% in size
Target sequence (P16066 whole entry, looked up): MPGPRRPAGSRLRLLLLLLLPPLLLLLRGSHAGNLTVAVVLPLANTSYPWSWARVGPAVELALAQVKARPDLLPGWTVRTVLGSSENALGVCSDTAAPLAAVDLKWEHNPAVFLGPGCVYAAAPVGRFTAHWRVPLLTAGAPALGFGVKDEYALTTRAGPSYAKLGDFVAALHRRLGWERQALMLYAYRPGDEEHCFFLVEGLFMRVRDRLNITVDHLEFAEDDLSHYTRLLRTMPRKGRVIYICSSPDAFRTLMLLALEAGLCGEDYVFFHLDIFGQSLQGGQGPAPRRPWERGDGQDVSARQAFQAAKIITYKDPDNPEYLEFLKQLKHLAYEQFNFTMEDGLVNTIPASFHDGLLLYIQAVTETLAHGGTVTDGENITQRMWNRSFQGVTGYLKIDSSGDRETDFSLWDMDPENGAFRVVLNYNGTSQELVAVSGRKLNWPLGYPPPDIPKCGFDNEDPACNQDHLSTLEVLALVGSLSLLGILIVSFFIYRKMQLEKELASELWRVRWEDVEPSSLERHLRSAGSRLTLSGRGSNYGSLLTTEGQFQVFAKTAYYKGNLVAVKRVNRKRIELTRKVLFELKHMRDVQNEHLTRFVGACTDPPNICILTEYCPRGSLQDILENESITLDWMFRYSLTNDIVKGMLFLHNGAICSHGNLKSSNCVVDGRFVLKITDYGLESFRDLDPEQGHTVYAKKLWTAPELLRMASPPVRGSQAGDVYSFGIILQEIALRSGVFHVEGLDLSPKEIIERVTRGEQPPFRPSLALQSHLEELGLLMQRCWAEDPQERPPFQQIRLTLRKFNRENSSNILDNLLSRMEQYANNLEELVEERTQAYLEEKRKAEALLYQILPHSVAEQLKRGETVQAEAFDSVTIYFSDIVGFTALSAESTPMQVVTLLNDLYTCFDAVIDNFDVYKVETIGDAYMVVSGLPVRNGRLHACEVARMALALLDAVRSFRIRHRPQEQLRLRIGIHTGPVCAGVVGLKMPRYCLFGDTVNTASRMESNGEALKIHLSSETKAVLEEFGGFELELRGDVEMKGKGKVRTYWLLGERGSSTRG
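Compound pre-incubated 30 min at room temperature on GloSensor-loaded HEK293 cells stably carrying hNpr1 and the pGS-40F cGMP biosensor. Stimulation uses hNppA at 0.1 nM final; luminescence is taken at baseline and 20 min post-agonist.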
Luciferase inh: Firefly luciferase inhibition profiling of diverse chemical library using quantitative high-throughput screening; AID 1347043, 2019; hit rate 2.5% among 76,000; Potency, µM (doses to about 115 µM), usual class: inhibitors; purified P. pyralis luciferase, luminescence, biochemical; Luciferin 4-monooxygenase (Photinus pyralis), P08659; also: nearly all actives have a fitted effect of over 65% in size
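Purified 10nM P. pyralis luciferase with 10uM D-luciferin and 10uM ATP in 50mM Tris acetate pH 7.5, 10mM Mg acetate, 0.01% Tween-20, 0.05% BSA. qHTS titration; luminescence read by CCD imager.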
3T3 cytotox: Cytotoxic Profiling in NIH 3T3 Cell Line of Diverse Libraries Using Quantitative High-Throughput Screening. NIH 3T3 viability, CellTiter-Glo ATP luminescence, 48-72 h. Potency, µM (highest dose often 96.7 µM), actives largely listed as inhibitors. hit rate 4.3% among 94,000. AID 1345082, 2018; also: nearly all actives have a fitted effect of over 55% in size
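Mouse fibroblast NIH 3T3 cells, 400 per well, received compound via pintool and were incubated for 48 or 72 hr prior to CellTiter-Glo ATP luminescence measurement.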
HEK293 tox: Cytotoxic Profiling in HEK 293 Cell Line of Diverse Libraries Using Quantitative High-Throughput Screening. HEK 293 viability, ATP luminescence (CellTiter-Glo), 48-72 h. Potency, µM (top dose mostly 115 µM), usual class: inhibitors. hit rate 6.6% among 94,000; also: nearly all actives have a fitted effect of over 60% in size
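Read-out: CellTiter-Glo ATP luminescence. Cells: HEK 293, 250 cells/well. Exposure: 48 or 72 hr, 37 degree Celsius.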
Hits are given with their value; 0 = inactive; ? = inconclusive; - = not tested or not shown; ! = not active in a repeat. Unless noted, calls follow the shape of the dose curve; as a rule, active = well fitted curve in the direction sought with a large enough effect; inconclusive = small, poorly fitted or top-dose-only effect, or another doubt; inactive = no such curve, though single readings can be large; an effect the other way counts as inactive or inconclusive.

SMILES	NPR1 antag	Luciferase inh	3T3 cytotox	HEK293 tox
OCC1CNCCC12CCN(Cc1ccc3ccccc3c1)CC2 (stereo not drawn)	0	0	45µM	28µM
COc1ccc(-n2c(=O)c3c(n2Cc2ccccc2)CN(C(=O)C2CCC(OC)CC2)CC3)cc1 (stereo not drawn)	0	0	?	0
COc1ccc(-c2[nH]nc3ncc(-c4cn[nH]c4)nc23)c(C)c1	0	0	?	?
O=C(NC1CCCN(c2cc(-c3ccc(F)cc3)[nH]n2)C1)c1cccs1 (stereo not drawn)	0	?	?	?
O=C(C1CCCC1)N1CCC2(CC1)CC(c1cccc(C(F)(F)F)c1)=NO2	-	-	?	44.7µM
CCC(CC)NC(=O)CCC1CCN(C(=O)c2ccccc2)CC1	0	25µM	0	0
Cn1cnc(C(=O)N2CCC3(CC2)CC(N(Cc2ccc(F)cc2)C2CC2)CCO3)c1 (stereo not drawn)	0	0	0	0
COc1ccc(-n2nc(C)c([C@@H]3C=C[C@@H](NCc4ccc(F)cc4)C3)c2C)cc1	?	25µM	32µM	28µM
C=CCOc1c(OC)ccc2c1CN(CC)C(=O)CCN2CC(O)COc1ccc(OC)cc1 (stereo not drawn)	-	-	?	39.8µM
CCCn1c(C)cnc1C1CCN(S(=O)(=O)c2cnn(CC)c2)C1 (stereo not drawn)	-	-	0	0
COc1ccc(Nc2ccnc(N3CCN(C(=O)c4cccc(Cl)c4)CC3)n2)cc1	-	-	28.2µM	28.2µM
O=C(NC1CCc2nn(CC3CC3)c(=O)n2CC1)c1ccc2cc[nH]c2c1 (stereo not drawn)	0	0	0	0
O=C(Cc1cccc(Cl)c1)NCc1c[nH]c2ncccc12	0	?	0	?
O=C(Nc1ccccc1)N[C@H]1CO[C@H]2[C@@H]1OC[C@H]2OC(=O)Nc1ccccc1	0	44.7µM	0	?
COc1ccccc1-c1cccc(CN2CCCC(C(=O)NCc3ccccc3)C2)c1 (stereo not drawn)	-	-	?	11µM
COc1ccc(Nc2ccnc(N3CCN(C(=O)c4ccc(F)cc4)CC3)n2)cc1	-	-	12.6µM	22.4µM
Cc1ccc2nc(C3CCN(Cc4ccc(-c5cccs5)cc4)CC3)[nH]c(=O)c2c1	0	0	?	35µM!
O=C1Nc2ccccc2CC12CCCN2Cc1ccc(C(F)(F)F)cc1 (stereo not drawn)	-	-	?	45µM
c1ccc(CCN2CCNc3cc(-c4cn[nH]c4)ncc3C2)cc1	0	0	89.1µM	?
O=C(Nc1ccccc1)Nc1ccc([C@H]2OCC(=O)N(Cc3ccc(F)cc3)[C@@H]2CO)cc1	0	0	?	39.8µM
O=C(c1n[nH]c2ccccc12)N1CC(Oc2ccccc2-c2nc(C3CC3)no2)C1	0	0	?	?
Cc1csc(NC(=O)c2nc3c(o2)CCN(CC2CC2)CC3)n1	0	17.8µM	?	0
COC(=O)CNC(=O)C1CCN(Cc2ccccc2-c2ccc(C)c(Cl)c2)CC1	-	-	?	0
CCCCn1c(=O)c(C(=O)NCC(=O)OC)nc2cccnc21	-	-	0	0
Cc1ccc(NC(=O)Nc2ccccc2)c(=O)n1CC(=O)NC1CCCCC1	0	0	0	0
SMILES	NPR1 antag	Luciferase inh	3T3 cytotox	HEK293 tox
Cc1cc(=O)n(CC(=O)Nc2ccc(C)c(C)c2)c(N2CCC(C)CC2)n1	0	0	?	?
COc1ccccc1CN1CCNc2cc(Nc3ccccc3)ncc2C1	0	?	35µM	35µM
COc1ccc(CN2CCNc3cnc(Nc4ccccc4)cc3C2)cn1	0	0	?	?
FC(F)(F)c1ccc(N2C3CCC2CN(Cc2ccc(Cl)cc2)C3)cc1	0	0	0	0
O=C1NCCCCCCN(C(=O)CC2CCCCC2)[C@H]2C[C@H](c3nc(Cc4ccccc4)no3)C[C@@H]12	0	0	35µM	?
Cn1ncc2c(C(=O)NCC(F)F)cc(-c3ccc(Cl)cc3)nc21	-	-	?	44.7µM
O=C(NCc1ccnc2[nH]ccc12)c1ccccc1Cl	0	0	0	0
COc1cccc(CN2CCCC(NC(=O)c3cn4ccsc4n3)C2)c1 (stereo not drawn)	0	0	0	?
COC(=O)[C@@H]1Cc2c([nH]c3ccccc23)[C@H]2C[C@@H](NCCN(C)C)C[C@@H](c3cccc(Cl)c3)N21	0	?	4.47µM	6.31µM
CN(C)C(=O)N1CCN(c2nccc(Nc3ccccc3F)n2)CC1	-	-	0	0
CNC(=O)c1cccc(-c2ccc(OC)nn2)c1	-	-	0	0
O=C(NC1CCCN(c2cc(-c3ccc(Cl)cc3)[nH]n2)C1)c1ccc2c(c1)OCO2 (stereo not drawn)	0	?	?	45µM
